# HttQ103 aggreg = qHTS Multiplex Assay to Identify Dual Action Probes in a Cell Model of Huntington: Aggregate Formation (GFP); PC12 HttQ103-GFP aggregates, Acumen cytometry, 40 h; Potency, µM (doses to about 46.1 µM), for inactives: at the top dose activity change, negative = inhibition, hits mostly inhibitors; actives 1.1% (n = 220,000); AID 1688, 2009; note: % is set by controls: 0 for no effect and ±100 for the full control effect; nearly all actives have a fitted effect of over 60% in size
#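 Aggregates are detected as GFP objects 1–25 µm with signal 6 STDEV over background in lysates of induced PC12 cells. These carry Huntingtin exon 1 with 103 glutamines fused to GFP under an ecdysone promoter; compounds titrated.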
# HTT cytoprotect = qHTS Multiplex Assay to Identify Dual Action Probes in a Cell Model of Huntington: Cytoprotection (ATP); actives 0.14% (n = 230,000); Potency, µM (series often up to 56.4 µM), inactives show cytoprotection (ATP increase), usual class: activators; PC12 HTT-Q103 induced, cytoprotection, ATP luminescence, 40 h; AID 1471, 2008; note: % of control where 0% means no effect; nearly all actives have a fitted effect of over 45% in size
#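 Compounds were screened for protection of PC12 cells against cell death after tebufenozide induction (100 nM final) of mutant Huntingtin exon 1 (Q103) fused to GFP.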
# Lamin A splicing = qHTS Assay for Modulators of Lamin A Splicing; HeLa LMNA splicing GFP/RFP minigene ratio, 48 h; Potency, µM (highest dose often 46.1 µM), inactives show at the highest dose ratio change, negative = inhibition, most hits filed as inhibitors; actives 0.01% (n = 200,000); active = well fitted inhibition curve with a large enough effect in the signal ratio, with a control signal flat, not every such curve was filed as active; inconclusive = small, poorly fitted or top-dose-only effect, or effect the other way, or a change in a side signal; the % refers to the signal ratio; note: % is set by controls: 0 for no effect and ±100 for the full control effect
#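 Read-out is the ratio of GFP to DsRed2 object intensity, acquired by 488 nm laser-scanning cytometry on HeLa lamin A-EGFP minigene reporter cells. Compound incubation 48 hrs at 37 °C in Opti-MEM with 2% FBS; DMSO 0.5% final.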
# HPGD inh = qHTS Assay for Inhibitors of HPGD (15-Hydroxyprostaglandin Dehydrogenase). 15-hydroxyprostaglandin dehydrogenase [NAD(+)] (Homo sapiens), P15428. actives 4.3% (n = 150,000). AID 894, 2007. purified HPGD, NADH fluorescence kinetic, PGE2 substrate. Potency, µM, inactives show at the highest dose activity change, negative = inhibition, actives largely listed as inhibitors; active = well fitted inhibition curve with a large enough effect, not every such curve was filed as active; inconclusive = small, poorly fitted or top-dose-only effect, or another doubt; inactive = no such curve, though single readings can be large or run the other way; note: % is set by controls: 0 for no effect and ±100 for the full control effect
#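 NADH formation kinetics: reaction with 30 uM PGE2 and 1 mM NAD+ (final), 20 nM enzyme, Tris-HCl pH 8 with Tween 20, after 15 min compound preincubation at room temperature. Fluorescence change, last versus first of five reads.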
# ALDH1A1 block = qHTS Assay for Inhibitors of Aldehyde Dehydrogenase 1 (ALDH1A1) | Aldehyde dehydrogenase 1A1 (Homo sapiens), P00352 | Purified ALDH1A1, NADH fluorescence, propionaldehyde substrate | Potency, µM (titrated, usually from 75.3 µM), for the others: top-dose activity, negative = inhibition, hits mostly inhibitors | actives 7.3% (n = 220,000) | AID 1030, 2008; active = well fitted inhibition curve with a large enough effect, not every such curve was filed as active; inconclusive = small, poorly fitted or top-dose-only effect, or another doubt; inactive = no such curve, though single readings can be large or run the other way;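 note: plate controls were no enzyme wells and a reference inhibitor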
# Target sequence (P00352 whole entry, looked up): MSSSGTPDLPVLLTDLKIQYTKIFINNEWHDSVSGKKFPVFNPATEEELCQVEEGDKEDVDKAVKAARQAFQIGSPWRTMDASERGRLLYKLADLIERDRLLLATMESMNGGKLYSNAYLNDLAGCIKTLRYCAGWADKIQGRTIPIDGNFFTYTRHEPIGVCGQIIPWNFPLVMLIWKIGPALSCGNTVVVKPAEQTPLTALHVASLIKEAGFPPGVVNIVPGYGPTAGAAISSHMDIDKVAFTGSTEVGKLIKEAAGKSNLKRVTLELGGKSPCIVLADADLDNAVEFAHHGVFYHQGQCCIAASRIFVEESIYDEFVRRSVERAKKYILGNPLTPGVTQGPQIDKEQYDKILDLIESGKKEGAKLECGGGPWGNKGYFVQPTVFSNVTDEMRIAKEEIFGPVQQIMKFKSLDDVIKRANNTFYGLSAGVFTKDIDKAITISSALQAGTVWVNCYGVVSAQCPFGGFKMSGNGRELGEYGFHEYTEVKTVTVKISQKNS
# Luc counter = Counterscreen for Luciferase (Kinase-Glo TM) Inhibition; Luciferin 4-monooxygenase (Photuris pensylvanica), Q27757; Kinase-Glo luciferase, ATP luminescence, 8 min; AID 1379, 2008; actives 0.28% (n = 200,000); Potency, µM (series often up to 38.3 µM), for the others: top-dose activity change, negative = inhibition, usual class: inhibitors; note: % is set by controls: 0 for no effect and ±100 for the full control effect; nearly all actives have a fitted effect of over 60% in size
#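 Compound is pinned into ATP-containing buffer (10 uM ATP, imidazole pH 7.2, 7 mM MgCl2). Kinase-Glo luciferase reagent is then added. Light output is recorded following an 8-min room-temperature incubation.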
# Starred values were filed as active, the others as inactive; ? = inconclusive; . = no result given; [ ] = another dose, or the depositor's remark. Rows were chosen to be rich in hits. Some 9% of all compounds tested hit in one or more screens of this group. Unless noted, calls come from the whole dose curve; as a rule, active = well fitted curve in the direction sought with a large enough effect; inconclusive = small, poorly fitted or top-dose-only effect, or another doubt; inactive = no such curve, though single readings can be large; an effect the other way counts as inactive or inconclusive. Potency is the fitted concentration of half-maximal effect.
SMILES,HttQ103 aggreg,HTT cytoprotect,Lamin A splicing,HPGD inh,ALDH1A1 block,Luc counter
COc1ccc(NC(=O)c2cc(-c3cc(C)ccc3O)n[nH]2)cc1Cl,14%,-19%[0.074 µM],1%,3.2µM*,6%,-1%
CCN(CC)C(=O)c1sc(NC(=O)c2cccc([N+](=O)[O-])c2)c(C#N)c1C,-30%,-31%[10 µM],-11%,7.1µM*,-11%,0%
CCN(CC)S(=O)(=O)c1ccc(-c2csc(C)n2)cc1,-22%,-127%,.,.,25µM*,.
O=C1NC(=S)S/C1=C1\Sc2ccccc2N1CCCS(=O)(=O)O,-7%,-10%[10 µM],9%,25µM*,25µM*,1%
CCCCn1c(N)c(NCC(C)C)c(=O)[nH]c1=O,2%,19%[1.9 µM],6%,-16%,-14%,-1%
O=[n+]1c2c(n([O-])c3cc(F)c(N4CCCC4)cc31)CCCC2,-10%,0%,4%,-12%,20µM*,-10%
Cc1ccc(-n2nc(-c3ccco3)cc2C(=O)O)cc1,-22%[9.22 µM],-5%[10 µM],.,.,.,.
O=C(CCCSc1nc2ccccc2s1)Nc1nccs1,-8%,13%[10 µM],-1%,25µM*,16µM*,-7%
COCCCNC(=O)c1ccc2c(=O)n(CC3CCCO3)c(=S)[nH]c2c1 (stereo not given),-8%,-11%,-3%,-16%,?,0%
O=C(CSc1nc2cc(Cl)ccc2s1)N1CCN(C(=O)c2ccco2)CC1,10%,3%[10 µM],-5%,-15%,?,-1%
O=C(CSc1c(Cl)cccc1Cl)NC1CCCc2ccccc21 (stereo not given),-20%,-13%[10 µM],-4%,-6%,9%,4%
O=C(C[n+]1cc(-c2ccc(F)cc2)n2c1CCC2)N1c2ccccc2Sc2ccccc21,-19%,-6%[10 µM],?,-2%,?,-2%
COc1ccc(C2CC(=O)c3c(C)nc(N4CCN(Cc5ccccc5)CC4)nc3C2)cc1OC (stereo not given),?,3%[0.074 µM],?,-16%,25µM*,-2%
COc1ccc(-n2nnnc2SCC(=O)NCc2ccco2)cc1OC,15%,-24%[10 µM],3%,-18%,0%,-5%
CC1(C(=O)O)C=CCN1C(=O)c1ccccc1 (stereo not given),8%,16%,-9%,-4%,8%,-2%
Cc1ccc(C)n1-c1ccc(NC(=O)c2ccccc2)cc1,?,13%[10 µM],?,-11%,-14%,-2%
Cc1ccc(S(=O)(=O)NC(CC(=O)N2CCOCC2)c2ccco2)cc1 (stereo not given),5%,-5%[10 µM],?,-10%,13µM*,8%
O=C1CN(CC(=O)N2CCCCC2)c2ccccc2O1,-3%,9%[0.074 µM],?,8%,-10%,-4%
Cc1nc(NC(=O)c2ccccc2)sc1-c1csc(N)n1,-29%,-56%[10 µM],?,-14%,?,-10%
O=C(CCn1cnc2ccccc21)N/N=C/c1ccccc1O,10µM*,-30%[10 µM],?,?,3%,0%
Cc1ccccc1NC(=O)c1c(C)[nH]c(=S)c(C#N)c1-c1ccco1,21%,4%[10 µM],-6%,-19%,-1%,3%
CCN1C(=O)c2cccc3c(S(=O)(=O)NCCc4c[nH]c5ccccc45)ccc1c23,24%,2%,-4%,-9%,14µM*,1%
CCOC(=O)N1CCC(N(CCOC)C(=S)Nc2cccc(SC)c2)CC1,-26%,?,?,.,-5%,-1%
O=C(CSc1ncnc2c1cnn2Cc1ccccc1)Nc1ccc2c(c1)OCCO2,-2%,-4%[0.074 µM],-19%,0%,13µM*,1%
O=C(c1ccccc1)N1CCC(c2nc3c(nnn3Cc3ccccc3Cl)c(=O)[nH]2)CC1,?,-17%,6%,11µM*,?,0%
SMILES,HttQ103 aggreg,HTT cytoprotect,Lamin A splicing,HPGD inh,ALDH1A1 block,Luc counter
CC(=O)Oc1ccccc1C1OCCN1C(C)=O (stereo not given),10%,8%,-2%,1%,6%,0%
CC(=O)c1cc2c(cc1NC(=O)CN1CCN(C(=O)c3ccco3)CC1)OCO2,.,-1%,.,.,.,.
Cc1cccn2c(=O)c(/C=C(\C#N)S(=O)(=O)c3ccccc3)c(N3CCN(C)CC3)nc12,-13%,3%,1%,-17%,11µM*,-3%
COc1ccc(/C=C(\C#N)C(=O)N2CCOCC2)cc1Br,-15%,-6%,3%,16µM*,?,-3%
Fc1cccc(Cl)c1Cn1nnc2c(N3CCC4(CC3)OCCO4)ncnc21,-19%,-7%[10 µM],?,-12%,16µM*,-5%
COC(=O)[C@H]1C[C@@H]1[C@H](NC(=O)c1ccccc1)c1ccccc1,-1%,-6%,6%,-10%,8.9µM*,2%
CCN(Cc1ccccc1)C(c1ccc(C)cc1)c1nnnn1C(C)(C)CC (stereo not given),?,20%,?,-4%,2%,0%
Cc1ccc(C(C[N+](=O)[O-])c2c(-c3ccccc3O)[nH][nH]c2=O)cc1 (stereo not given),?,15%[10 µM],?,-24%,20µM*,0%
Cc1cccc(/C=C2\CCC(=C3SCCCS3)C2=O)c1,7%,-60%,1%,-28%,8.9µM*,?
NC(=O)COC(=O)CNC(=O)c1ccc(Cl)cc1,19%,0%,11%,0%,2µM*,0%
CCN(CC)c1ccc(NC(=O)CCS(=O)(=O)c2cc3c(cc2Cl)NC(=O)CO3)c(C)c1,.,.,-23%[46 µM],.,.,.

# High-throughput results (PubChem BioAssay)
